Results published in the supplement of paper PMC11732987, “Enantioselective OTUD7B fragment discovery through chemoproteomics screening and high-throughput optimisation” (Communications Chemistry, 2025).

Columns and labels:
Test in all cases: log2 ratio of Biotin-Ahx-Ub-VS probe labelling (fragment/DMSO); higher = less target engagement (more negative = stronger competition), active = hit call of the paper (q ≤ 0.05, log2 ratio ≤ -1)
Conditions in all cases: compound concentration: 200 uM; treatment time: 3 h
USP16 = USP16 (UniProt Q9Y5T5)
Method in brief: (§1)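 Labelled DUBs from HEK293T lysate were NeutrAvidin-enriched, digested with LysC and trypsin, and run by diaPASEF LC-MS/MS. Before that, each 495 µg sample in Tris/CHAPS/IGEPAL buffer with protease inhibitors was treated in triplicate with fragment at 200 µM or vehicle for 3 h, then with Biotin-Ahx-Ub-VS at 0.5 µM final for 1 h. Values are average log2 ratios of fragment over vehicle by unpaired t-test, based on global-median-normalised Spectronaut label-free quantities from proteins with ≥2 unique peptides.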

USP19 = biological target: T1, USP19 (UniProt O94966)
T1 sequence (whole entry): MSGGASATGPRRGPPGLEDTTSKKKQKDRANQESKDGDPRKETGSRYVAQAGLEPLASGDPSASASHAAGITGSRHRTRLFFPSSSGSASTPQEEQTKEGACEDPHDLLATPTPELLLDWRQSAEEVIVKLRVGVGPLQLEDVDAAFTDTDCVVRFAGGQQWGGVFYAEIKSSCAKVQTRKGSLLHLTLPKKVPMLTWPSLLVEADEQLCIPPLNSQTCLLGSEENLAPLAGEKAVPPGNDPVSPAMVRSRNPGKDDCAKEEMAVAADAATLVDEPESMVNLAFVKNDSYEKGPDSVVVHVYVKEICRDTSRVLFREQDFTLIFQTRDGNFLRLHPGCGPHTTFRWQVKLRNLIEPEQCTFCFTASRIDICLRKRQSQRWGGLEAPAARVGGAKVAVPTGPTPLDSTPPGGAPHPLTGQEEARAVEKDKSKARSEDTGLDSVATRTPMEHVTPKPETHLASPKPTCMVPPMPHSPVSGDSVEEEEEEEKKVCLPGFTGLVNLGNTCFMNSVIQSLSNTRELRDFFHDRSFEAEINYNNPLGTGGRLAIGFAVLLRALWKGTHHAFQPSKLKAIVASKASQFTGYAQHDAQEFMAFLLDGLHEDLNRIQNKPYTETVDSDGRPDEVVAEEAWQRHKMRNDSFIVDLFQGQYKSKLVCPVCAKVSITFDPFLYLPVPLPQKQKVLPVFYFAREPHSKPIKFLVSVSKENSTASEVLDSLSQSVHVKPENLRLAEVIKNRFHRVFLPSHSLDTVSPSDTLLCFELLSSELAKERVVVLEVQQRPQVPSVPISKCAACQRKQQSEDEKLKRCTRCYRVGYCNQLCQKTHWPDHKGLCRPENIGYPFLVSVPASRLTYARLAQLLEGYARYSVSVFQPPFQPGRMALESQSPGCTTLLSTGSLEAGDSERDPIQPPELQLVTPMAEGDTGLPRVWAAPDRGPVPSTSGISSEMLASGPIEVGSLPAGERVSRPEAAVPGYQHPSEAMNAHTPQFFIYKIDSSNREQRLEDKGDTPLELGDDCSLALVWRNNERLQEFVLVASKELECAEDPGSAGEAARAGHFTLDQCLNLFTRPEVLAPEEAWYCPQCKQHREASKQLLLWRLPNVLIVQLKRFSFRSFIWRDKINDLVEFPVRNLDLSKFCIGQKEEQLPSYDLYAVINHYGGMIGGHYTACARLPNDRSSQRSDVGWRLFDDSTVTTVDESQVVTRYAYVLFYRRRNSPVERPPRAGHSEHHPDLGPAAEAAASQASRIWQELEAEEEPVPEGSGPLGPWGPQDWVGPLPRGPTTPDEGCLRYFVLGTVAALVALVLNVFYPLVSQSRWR
Method in brief: as §1

USP24 = USP24 (UniProt Q9UPU5)
Method in brief: as §1

USP25 = biological target: T2, USP25 (UniProt Q9UHP3)
T2 sequence (whole entry): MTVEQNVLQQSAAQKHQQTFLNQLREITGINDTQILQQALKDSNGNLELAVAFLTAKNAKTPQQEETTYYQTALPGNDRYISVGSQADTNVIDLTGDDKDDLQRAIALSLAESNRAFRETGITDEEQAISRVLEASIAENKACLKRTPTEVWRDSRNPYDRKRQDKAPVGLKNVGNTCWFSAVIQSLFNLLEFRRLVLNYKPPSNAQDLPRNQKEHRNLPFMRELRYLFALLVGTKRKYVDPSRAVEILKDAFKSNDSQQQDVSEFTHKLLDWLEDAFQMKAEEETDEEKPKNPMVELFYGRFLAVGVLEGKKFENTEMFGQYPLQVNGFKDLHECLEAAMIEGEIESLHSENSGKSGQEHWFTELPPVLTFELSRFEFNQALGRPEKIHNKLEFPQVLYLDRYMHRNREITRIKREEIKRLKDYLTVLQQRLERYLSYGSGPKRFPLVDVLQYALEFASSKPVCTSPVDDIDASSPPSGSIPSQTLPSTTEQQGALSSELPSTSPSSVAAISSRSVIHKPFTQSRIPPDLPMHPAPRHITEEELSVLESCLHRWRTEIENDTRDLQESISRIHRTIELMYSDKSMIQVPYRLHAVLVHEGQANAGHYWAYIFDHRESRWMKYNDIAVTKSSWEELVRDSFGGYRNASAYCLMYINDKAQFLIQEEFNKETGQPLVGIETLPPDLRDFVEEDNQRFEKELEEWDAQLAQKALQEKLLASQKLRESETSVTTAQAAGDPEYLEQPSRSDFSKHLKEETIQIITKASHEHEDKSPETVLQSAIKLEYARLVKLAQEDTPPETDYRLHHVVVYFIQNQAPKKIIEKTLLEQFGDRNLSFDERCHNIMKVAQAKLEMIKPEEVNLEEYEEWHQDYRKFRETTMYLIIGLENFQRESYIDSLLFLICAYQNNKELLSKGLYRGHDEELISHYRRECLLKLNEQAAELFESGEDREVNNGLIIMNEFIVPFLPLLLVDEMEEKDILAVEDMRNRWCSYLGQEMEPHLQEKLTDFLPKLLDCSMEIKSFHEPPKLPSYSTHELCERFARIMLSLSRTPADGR
Method in brief: as §1

USP28 = biological target: T3, USP28 (UniProt Q96RU2)
T3 sequence (whole entry): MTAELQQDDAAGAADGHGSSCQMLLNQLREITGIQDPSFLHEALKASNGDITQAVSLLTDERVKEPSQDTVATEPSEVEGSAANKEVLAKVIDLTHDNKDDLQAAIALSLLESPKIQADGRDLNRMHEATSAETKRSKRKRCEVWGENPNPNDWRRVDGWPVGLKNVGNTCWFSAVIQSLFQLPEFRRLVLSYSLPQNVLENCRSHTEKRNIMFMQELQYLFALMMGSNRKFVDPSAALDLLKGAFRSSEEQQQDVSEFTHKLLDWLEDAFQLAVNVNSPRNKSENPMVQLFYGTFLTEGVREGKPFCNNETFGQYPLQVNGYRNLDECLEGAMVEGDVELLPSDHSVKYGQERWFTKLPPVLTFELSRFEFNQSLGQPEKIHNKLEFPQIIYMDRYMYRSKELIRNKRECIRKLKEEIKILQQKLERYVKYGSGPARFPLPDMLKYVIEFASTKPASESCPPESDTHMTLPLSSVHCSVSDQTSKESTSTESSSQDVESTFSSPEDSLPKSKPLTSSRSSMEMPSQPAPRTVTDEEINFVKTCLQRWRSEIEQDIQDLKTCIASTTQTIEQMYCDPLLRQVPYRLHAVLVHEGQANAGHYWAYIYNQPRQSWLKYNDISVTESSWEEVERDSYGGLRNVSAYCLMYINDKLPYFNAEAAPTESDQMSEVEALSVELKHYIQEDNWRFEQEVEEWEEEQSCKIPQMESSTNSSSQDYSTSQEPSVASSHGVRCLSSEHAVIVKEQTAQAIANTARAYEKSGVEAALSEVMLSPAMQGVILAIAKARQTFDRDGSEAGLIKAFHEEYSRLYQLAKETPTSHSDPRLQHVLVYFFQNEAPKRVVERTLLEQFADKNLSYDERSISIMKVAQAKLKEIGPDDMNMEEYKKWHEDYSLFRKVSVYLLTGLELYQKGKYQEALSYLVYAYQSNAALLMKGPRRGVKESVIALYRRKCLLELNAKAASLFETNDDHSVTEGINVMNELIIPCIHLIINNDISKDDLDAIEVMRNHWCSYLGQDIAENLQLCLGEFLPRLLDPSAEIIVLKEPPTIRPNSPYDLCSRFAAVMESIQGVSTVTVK
Method in brief: as §1

Measured: log2 ratio of Biotin-Ahx-Ub-VS probe labelling

Sequence of USP24 (Q9UPU5 whole entry): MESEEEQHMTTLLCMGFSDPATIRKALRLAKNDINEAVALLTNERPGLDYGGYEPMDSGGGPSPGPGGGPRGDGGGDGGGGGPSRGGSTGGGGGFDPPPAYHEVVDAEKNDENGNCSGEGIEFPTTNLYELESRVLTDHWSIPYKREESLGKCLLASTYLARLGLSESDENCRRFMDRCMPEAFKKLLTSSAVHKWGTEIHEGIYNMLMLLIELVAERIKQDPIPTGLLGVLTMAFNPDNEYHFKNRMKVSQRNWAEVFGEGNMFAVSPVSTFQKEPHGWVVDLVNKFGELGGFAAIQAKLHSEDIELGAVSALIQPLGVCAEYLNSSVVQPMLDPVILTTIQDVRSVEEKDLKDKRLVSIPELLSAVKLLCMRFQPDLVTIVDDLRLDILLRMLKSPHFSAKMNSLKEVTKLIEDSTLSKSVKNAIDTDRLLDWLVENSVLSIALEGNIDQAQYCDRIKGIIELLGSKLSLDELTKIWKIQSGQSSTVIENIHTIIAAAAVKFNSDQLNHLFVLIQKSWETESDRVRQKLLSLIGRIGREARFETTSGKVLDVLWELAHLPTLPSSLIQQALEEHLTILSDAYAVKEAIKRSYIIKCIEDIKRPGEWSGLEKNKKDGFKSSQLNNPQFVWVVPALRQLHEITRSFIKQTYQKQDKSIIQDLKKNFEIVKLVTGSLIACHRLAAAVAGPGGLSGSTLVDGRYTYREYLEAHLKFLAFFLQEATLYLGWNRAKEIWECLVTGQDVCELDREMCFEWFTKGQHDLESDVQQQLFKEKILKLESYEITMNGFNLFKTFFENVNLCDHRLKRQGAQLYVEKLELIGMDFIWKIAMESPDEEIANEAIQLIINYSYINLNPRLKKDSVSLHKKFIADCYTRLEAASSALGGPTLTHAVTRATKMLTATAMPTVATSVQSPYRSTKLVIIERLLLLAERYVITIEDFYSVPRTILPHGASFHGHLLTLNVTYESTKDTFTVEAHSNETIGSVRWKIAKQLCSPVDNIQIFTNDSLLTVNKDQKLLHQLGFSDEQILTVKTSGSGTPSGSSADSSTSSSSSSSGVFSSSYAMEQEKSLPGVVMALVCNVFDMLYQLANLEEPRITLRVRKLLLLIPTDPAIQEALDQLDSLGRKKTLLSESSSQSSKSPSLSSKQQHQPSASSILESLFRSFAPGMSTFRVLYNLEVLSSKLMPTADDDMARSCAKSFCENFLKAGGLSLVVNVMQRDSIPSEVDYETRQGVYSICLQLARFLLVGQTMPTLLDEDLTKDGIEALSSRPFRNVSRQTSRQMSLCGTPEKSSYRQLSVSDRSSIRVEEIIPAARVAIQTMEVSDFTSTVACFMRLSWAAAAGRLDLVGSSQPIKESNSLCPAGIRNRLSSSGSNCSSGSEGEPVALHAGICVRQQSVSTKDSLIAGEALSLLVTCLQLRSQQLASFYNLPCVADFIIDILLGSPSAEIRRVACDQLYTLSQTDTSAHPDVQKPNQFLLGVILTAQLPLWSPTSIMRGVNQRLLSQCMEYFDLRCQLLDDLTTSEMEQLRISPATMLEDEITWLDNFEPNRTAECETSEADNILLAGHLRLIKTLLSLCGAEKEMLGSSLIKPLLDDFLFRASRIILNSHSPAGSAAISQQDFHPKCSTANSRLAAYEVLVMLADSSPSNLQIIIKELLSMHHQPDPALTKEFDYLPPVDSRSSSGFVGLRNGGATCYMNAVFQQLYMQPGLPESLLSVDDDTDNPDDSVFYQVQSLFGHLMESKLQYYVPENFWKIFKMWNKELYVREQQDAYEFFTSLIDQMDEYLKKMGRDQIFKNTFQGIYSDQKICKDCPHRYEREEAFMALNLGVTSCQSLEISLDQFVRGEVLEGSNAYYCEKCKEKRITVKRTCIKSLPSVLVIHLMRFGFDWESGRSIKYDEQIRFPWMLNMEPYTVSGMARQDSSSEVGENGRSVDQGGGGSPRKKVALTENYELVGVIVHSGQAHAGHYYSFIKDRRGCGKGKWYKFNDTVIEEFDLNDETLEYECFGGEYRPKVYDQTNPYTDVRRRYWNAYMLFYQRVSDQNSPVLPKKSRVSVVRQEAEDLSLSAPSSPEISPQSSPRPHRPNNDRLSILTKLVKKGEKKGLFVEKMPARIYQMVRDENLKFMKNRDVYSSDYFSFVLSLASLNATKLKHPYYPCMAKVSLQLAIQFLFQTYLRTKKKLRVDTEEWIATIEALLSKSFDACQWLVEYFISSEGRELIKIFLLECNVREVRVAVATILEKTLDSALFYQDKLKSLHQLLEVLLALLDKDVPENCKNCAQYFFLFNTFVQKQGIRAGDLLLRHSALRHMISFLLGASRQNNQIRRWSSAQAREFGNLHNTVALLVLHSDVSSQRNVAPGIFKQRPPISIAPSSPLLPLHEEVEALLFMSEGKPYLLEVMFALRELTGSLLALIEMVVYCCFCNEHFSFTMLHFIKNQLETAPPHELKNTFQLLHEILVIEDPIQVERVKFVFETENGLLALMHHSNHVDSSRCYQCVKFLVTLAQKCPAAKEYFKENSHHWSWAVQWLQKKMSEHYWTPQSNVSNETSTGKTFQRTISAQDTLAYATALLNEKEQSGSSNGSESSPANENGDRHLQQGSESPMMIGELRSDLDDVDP
Sequence of USP16 (Q9Y5T5 whole entry, looked up, the tested form may be a part): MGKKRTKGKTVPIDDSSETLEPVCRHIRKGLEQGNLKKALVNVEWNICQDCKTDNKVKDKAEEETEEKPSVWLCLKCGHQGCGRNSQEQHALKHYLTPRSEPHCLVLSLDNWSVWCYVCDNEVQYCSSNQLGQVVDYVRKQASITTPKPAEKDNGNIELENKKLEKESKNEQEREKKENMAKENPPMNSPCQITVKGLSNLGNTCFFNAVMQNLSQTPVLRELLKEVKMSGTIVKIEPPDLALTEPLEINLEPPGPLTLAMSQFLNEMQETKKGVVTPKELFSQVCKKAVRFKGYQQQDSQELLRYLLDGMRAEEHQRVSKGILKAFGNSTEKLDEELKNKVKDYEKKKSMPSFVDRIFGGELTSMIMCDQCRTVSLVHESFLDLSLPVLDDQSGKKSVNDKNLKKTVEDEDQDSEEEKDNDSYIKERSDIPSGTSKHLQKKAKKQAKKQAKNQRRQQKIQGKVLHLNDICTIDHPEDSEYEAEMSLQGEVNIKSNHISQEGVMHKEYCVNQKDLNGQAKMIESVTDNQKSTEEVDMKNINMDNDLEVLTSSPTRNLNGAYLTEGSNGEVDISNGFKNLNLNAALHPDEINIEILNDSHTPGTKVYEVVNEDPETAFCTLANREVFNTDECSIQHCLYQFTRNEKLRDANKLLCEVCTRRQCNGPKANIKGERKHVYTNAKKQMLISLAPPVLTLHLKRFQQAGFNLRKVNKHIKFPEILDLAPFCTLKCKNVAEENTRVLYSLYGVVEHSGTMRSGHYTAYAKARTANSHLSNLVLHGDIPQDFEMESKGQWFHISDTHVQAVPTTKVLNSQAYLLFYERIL

Cc1ccc(CN(C)C(=O)CCl)o1
inactive: USP16 -0.0354 | USP19 -0.241 | USP24 -0.411 | USP25 -0.156 | USP28 -0.465
